# Among all 220,000 compounds or so, about 910 (0.41%) were called active. Only a selection was taken, and actives are over-represented in it overall. Measured potencies and affinities stand elsewhere. Values without a mark were called inactive.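 Rule for the calls: active = primary inhibition above the hit cutoff, then over 50% inhibition at one or more dose response concentrations (cut at about 23% in these data, passing the limit was not always enough); inconclusive = conflicting primary data, or primary hits not chosen for dose response; inactive = low primary inhibition, or under 50% at every dose.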
# Biological target: Aminopeptidase N (Plasmodium falciparum (isolate 3D7)) (UniProt O96935)
# Sequence (O96935 whole entry, looked up): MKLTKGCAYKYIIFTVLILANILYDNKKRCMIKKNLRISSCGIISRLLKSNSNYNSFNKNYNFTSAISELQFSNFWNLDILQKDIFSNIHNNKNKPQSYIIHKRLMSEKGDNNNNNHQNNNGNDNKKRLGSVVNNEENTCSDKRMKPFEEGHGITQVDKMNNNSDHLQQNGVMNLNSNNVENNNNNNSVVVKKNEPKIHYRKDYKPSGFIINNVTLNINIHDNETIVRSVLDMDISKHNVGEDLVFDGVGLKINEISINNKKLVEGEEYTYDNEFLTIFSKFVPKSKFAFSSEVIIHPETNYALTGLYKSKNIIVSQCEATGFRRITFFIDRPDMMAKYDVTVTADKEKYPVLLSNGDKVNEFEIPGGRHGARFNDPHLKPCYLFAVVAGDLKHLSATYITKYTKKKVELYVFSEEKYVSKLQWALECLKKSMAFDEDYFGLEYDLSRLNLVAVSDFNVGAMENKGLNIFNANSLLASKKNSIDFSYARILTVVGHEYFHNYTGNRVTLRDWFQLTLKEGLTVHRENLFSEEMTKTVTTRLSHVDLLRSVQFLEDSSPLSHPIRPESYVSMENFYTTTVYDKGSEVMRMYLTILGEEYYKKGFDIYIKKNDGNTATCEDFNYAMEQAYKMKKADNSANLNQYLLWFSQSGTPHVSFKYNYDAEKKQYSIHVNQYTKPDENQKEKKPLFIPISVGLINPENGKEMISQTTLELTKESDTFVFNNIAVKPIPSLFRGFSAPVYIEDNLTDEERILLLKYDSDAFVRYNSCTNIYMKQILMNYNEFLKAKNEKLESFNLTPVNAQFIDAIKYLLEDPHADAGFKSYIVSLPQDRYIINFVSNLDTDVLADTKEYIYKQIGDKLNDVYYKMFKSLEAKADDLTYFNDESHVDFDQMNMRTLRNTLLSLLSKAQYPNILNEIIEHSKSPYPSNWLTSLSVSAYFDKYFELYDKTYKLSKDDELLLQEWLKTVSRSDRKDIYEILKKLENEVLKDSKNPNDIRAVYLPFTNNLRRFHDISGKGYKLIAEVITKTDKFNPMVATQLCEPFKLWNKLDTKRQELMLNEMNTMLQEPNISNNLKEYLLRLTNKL
# Assay: P. falciparum M1AAP inhibitors, biochemical, fluorogenic H-Leu-NHMec substrate, 1536-well (AID 1445);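 note: plate controls were DMSO full reaction for no effect and no enzyme background for full effect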
# Conditions: recombinant M1AAP, H-Leu-NHMec fluorogenic kinetic assay; at 30 µM, hits give high values unless noted
row,SMILES,inhibition
1,O=C1CC(c2cccs2)c2ccc3ccccc3c2N1 (stereo not given),0.72%
2,Cc1cc(C(=O)COC(=O)C2=NNC(=O)CC2)c(C)n1CCc1ccccc1,5.78%
3,COc1ccccc1CNC(=O)C1CCCN(S(=O)(=O)c2cnc[nH]2)C1 (stereo not given),23.9% (active)
4,COc1ccc(OC)c(C2=NOC(C(=O)Nc3cccnc3)C2)c1 (stereo not given),7.85%
5,O=c1c2c(nc3nc(NCc4cccc(Cl)c4)[nH]n13)CCC2,9.8%
6,CCOC(=O)N(CC)OC(=O)Nc1ccc(Cl)cc1,2.39%
7,COc1ccc(-c2nc(C#N)c(NCCCN3CCOCC3)o2)cc1,27.7% (active)
8,N#CCSc1nnc(Cc2cccs2)n1C1CCCCC1,1.61%
9,O=C1OC(c2cccs2)=N/C1=C/c1ccc(-c2cccc(C(=O)O)c2)o1,10.5%
10,O=C(NCc1ccco1)c1ccc(Cl)c(S(=O)(=O)N2CCOCC2)c1,0.38%
11,Cc1ccc(S(=O)(=O)Nc2nc3ccccc3nc2NCc2ccco2)cc1,10.1%
12,CC1(C)CC(=O)C2=C(C1)c1c(ccc3ccccc13)NC2c1ccco1 (stereo not given),0.07%
13,O=C(Nc1ccccc1N1CCCC1)c1cccc(Cl)c1Cl,5.02%
14,COc1ccc(N=C2SC(CC(=O)Nc3ccc(F)cc3)C(=O)N2Cc2ccco2)cc1 (stereo not given),5.55%
15,CCOC(=O)c1[nH]c2c(c1C)C(=O)CC(c1ccco1)C2 (stereo not given),15.3%
16,NNC(=O)CSc1nnnn1-c1ccccc1,-3.57%
17,COc1ccc(OC)c(S(=O)(=O)N2CCC(C(=O)NCCc3ccc(OC)c(OC)c3)CC2)c1,-4.37%
18,CCOC(=O)CC1C(=O)NCCN1C(=O)c1cc2c(=O)n3cccc(C)c3nc2s1 (stereo not given),11.1%
19,CCC(=O)N1CCN(C(=O)CC)C1c1ccccc1,1.3%
20,C=CCC(=O)N1CCCC(CCC(=O)NCc2ccccc2F)C1 (stereo not given),9.17%
21,O=C(CN1CCOCC1)NNc1nc(-c2ccccc2)c2cc(Br)ccc2n1,20.7%
22,COc1cc(C2c3c(-c4ccccc4)n[nH]c3C(=O)N2c2ccc(C(=O)O)cc2)ccc1O (stereo not given),14.8%
23,CC(=O)Nc1c(C(=O)c2ccccc2)oc2ccccc12,10.6%
24,O=C(NC(=S)Nc1ccccc1C(F)(F)F)c1ccccc1F,-0.76%

row,SMILES,inhibition
1,CCn1c(SCC(=O)N/N=C/c2cc(OC)c(O)c(OC)c2)nc2ccccc21,3.33%
2,CCCCCCOc1ccc(C(=O)NCCCn2ccnc2)cc1,-4.66%
3,CC(=O)Nc1ccc(-c2csc(N/N=C(/C)c3ccccc3)n2)cc1,11.9%
4,CCNC(=O)COC(=O)C1CCC(=O)N(c2ccc(OC)cc2)C1c1ccc(OC)cc1 (stereo not given),12.7%
5,Cc1ccc(C(=O)N2CCN(c3ccc(NC(=O)c4cccnc4)cc3)CC2)cc1,25.7% (active)
6,COC(=O)Cc1c(C)c2ccc(OCC(C)=O)c(C)c2oc1=O,14.3%
7,O=C(N/N=C(\Cc1ncc[nH]1)c1ccccc1)c1cccnc1,16.6%
8,CCOC(=O)CCCCC(=O)c1[nH]c(=O)[nH]c1CSc1nc2ccccc2[nH]1,8.8%
9,CC1(C)CC(=O)c2sc(NS(=O)(=O)c3ccc(F)cc3)nc2C1,5.81%
10,Cc1ccc(-c2nc(N=Nc3ccc(O)cc3)n[nH]2)cc1,15.9%
11,NNC(=O)c1ccc2c(c1)S(=O)(=O)NNC2=O,8%
12,CC1(C)CC(=O)C2=C(C1)Nc1cc(C(=O)c3ccccc3)ccc1NC2c1ccccn1 (stereo not given),18.1%
13,O=C(NN1C(=O)c2ccccc2NC1c1ccccn1)c1ccc([N+](=O)[O-])cc1 (stereo not given),2.53%
14,Cn1cccc1/C=C1\SC(=S)N(NC(=O)c2ccccc2Cl)C1=O,17.9%
15,Cc1ccc(-n2c(N)c(C(=O)N3CCOCC3)sc2=S)cc1,-1.83%
16,CCCCN(CC)Cc1c(O)ccc2c(-c3ccccc3)cc(=O)oc12,4.82%
17,Cc1c(Cc2ccccc2)c(=O)oc2c(O)c(O)ccc12,17.1%
18,COC(=O)CC[C@@H](C(=O)O)N1C(=O)c2ccccc2C1=O,1.27%
19,CN(Cc1c(O)ccc2c1oc(=O)c1ccccc12)C1CCCCC1,5.6%
20,COc1ccc(N=C2NC(=O)/C(=C\c3ccco3)S2)cc1,6.07%
21,O=C(O)Cc1c(-c2ccccc2)c2cc(Br)ccc2[nH]c1=O,22.3%
22,COc1cc(/C=C(/C#N)c2nc(-c3cc4ccccc4oc3=O)cs2)cc([N+](=O)[O-])c1O,11%
23,O=C1c2ccccc2NC2(CCCC2)N1NS(=O)(=O)c1ccccc1,7.28%
24,CC(C)=CC(=O)NCCc1ccccc1,0.11%

row,SMILES,inhibition
1,COc1ccc(N=C2S/C(=C\c3ccc(OC(C)C(=O)O)c(OC)c3)C(=O)N2CCc2c[nH]c3ccccc23)cc1 (stereo not given),31.6%
2,COc1cc(C2C(C#N)=C(N)Oc3n[nH]c(-c4cccnc4)c32)cc(Br)c1O (stereo not given),17.3%
3,CCc1ccc(S(=O)(=O)NCc2csc(C)n2)s1,9.49%
4,Cc1cccc(CSc2ncccc2C(=O)O)c1,2.89%
5,COc1ccc(-n2cnnc2SCC(=O)Nc2cc(S(=O)(=O)N3CCCCC3)ccc2C)cc1,3.33%
6,CCN1C(=O)/C(=c2\sc3nc(=O)c(Cc4ccccc4)nn3c2=O)c2ccccc21,7.93%
7,Cc1cc(NC(=O)CN2C(=O)NC(C)(c3ccc(OC(F)F)cc3)C2=O)no1 (stereo not given),7.82%
8,Cc1ccc(CSCC(=O)N/N=C/c2sccc2C)cc1,-0.66%
9,CCCN(Cc1ccccc1)C(=S)Nc1ccc(C(C)=O)cc1,0.74%
10,O=C(Cc1sc(Nc2ccccc2)nc1-c1ccccc1)NCc1ccccc1,7.32%
11,N#C/C(=C\c1cn[nH]c1-c1ccccc1)C(=O)NC1CCCCCC1,9.74%
12,CCCCCn1c(NC2CCCCC2)nc2c1c(=O)[nH]c(=O)n2C,9.39%
13,COc1ccc(/C=N/NC(=O)c2ccc(N)cc2)cc1Cn1cc([N+](=O)[O-])cn1,16.6%
14,CCOc1cc(/C=N/O)ccc1OS(=O)(=O)c1ccc(C)cc1,13.6%
15,CCOC(=O)N1CCN(c2c(N3CCN(c4ccccc4F)CC3)c(=O)c2=O)CC1,3.17%
16,O=C(CCCn1ncn2c(cc3occc32)c1=O)N1CCc2ccccc2C1,2.44%
17,CCCCn1c(C)csc1=Nc1cccnc1,4.71%
18,NS(=O)(=O)c1cccc(NC(=O)CCSc2ccc(Cl)cc2)c1,6.9%
19,Cc1oc2cc(O)cc(O)c2c(=O)c1-c1ccc2c(c1)OCCCO2,-10.6%
20,O=C(O)CCCC(=O)Nc1ccc(Sc2ccc([N+](=O)[O-])cc2)cc1,2.99%
21,Cc1ccc(S(=O)(=O)c2nc(NCCCn3ccnc3)sc2Cl)cc1,1.08%
22,CN1C(=O)/C(=C/c2coc3ccc(O)cc3c2=O)SC1=S,-2.96%
23,Cc1cc[n+](-c2nc3ccccc3nc2C(=C=[N-])C#N)cc1,4.51%
24,CCN(CC)C(=O)C1CCCN(Cc2ccc(OC)c(C)c2)C1 (stereo not given),-5.17%

row,SMILES,inhibition
1,CCc1cccc(CC)c1NC(=S)NCCc1c(C)[nH]c2ccccc12,0.39%
2,C/C(=N\NC(=S)NC1CCCCC1)c1ccc(O)cc1,-1.69%
3,O=C(O)c1ccccc1-c1nc2ccccc2[nH]1,0.23%
4,COC(=O)c1ccc(/C=C2\N=C(SC)SC2=O)cc1,6.81%
5,CCN=C1SC(CC(=O)NCCc2ccc(OC)c(OC)c2)C(=O)N1CC (stereo not given),-3.87%
6,Nc1nc(NC(=O)c2ccccc2Cl)nn1-c1ccccc1,-0.99%
7,O=C(Cn1nc2ccccc2n1)N/N=C/c1cc([N+](=O)[O-])ccc1O,37.9%
8,O=C1NN(c2ccccc2)C(=O)/C1=C/c1ccc(-c2ccc(Cl)c(C(=O)O)c2)o1,32.2%
9,CCOc1cc(N2CCOCC2)c(OCC)cc1NC(=O)C(NC(=O)c1ccco1)C(C)C (stereo not given),8.28%
10,c1coc(-c2nc3nc4ccccc4nc3n2CC2CCCO2)c1 (stereo not given),26% (active)
11,CSCC[C@@H](C(=O)NCc1cccs1)N1Cc2ccccc2C1=O,6.93%
12,COCC(=O)Nc1cc(C(=O)NCCc2ccccc2)ccc1Cl,-6.24%
13,Cc1c(NC(=O)c2ccc3c(c2)C(=O)N(Cc2ccco2)C3=O)cccc1C(=O)O,3.77%
14,CCCn1c2ccccc2c2nnc(SCC(=O)Nc3cc(C)on3)nc21,10.3%
15,COc1ccccc1C(=O)Nc1ccccc1C(=O)N1CCCC1,5.88%
16,O=C(O)CC(C(=O)O)N1C(=O)/C(=C/c2ccc(-c3nc4ccccc4s3)o2)SC1=S (stereo not given),24.7% (active)
17,CCOC(=O)CNC(=O)Cc1ccc(OC)cc1,-3.67%
18,CCCCCC(=O)N(O)C1CC(=O)N(c2ccccc2)C1=O (stereo not given),11.5%
19,Cc1noc(NS(=O)(=O)c2ccc(NC(=O)c3ccc(N4C(=O)c5ccccc5C4=O)cc3)cc2)c1C,-1.13%
20,COc1ccc(C(=O)Nn2c(SCC(=O)NCc3ccco3)nc3ccccc3c2=O)cc1,1.81%
21,COC(=O)c1cc(=O)n(Cc2ccc3c(c2)OCO3)c(=Nc2ccc(F)cc2)s1,15.5%
22,O=c1[nH]c2sc3c(c2c2nncn12)CCCC3,2.29%
23,Cn1c(SCC(=O)c2ccc(F)cc2)nnc1-c1cnccn1,-2.54%
